Bioassay records (PubChem)
The full list was thinned out, with hits kept by preference.
CHX counter: Cycloheximide Counterscreen for Small Molecule Inhibitors of Shiga Toxin. 300,000 tested, 12% active. cell reporter, cycloheximide protein synthesis inhibition counterscreen. max response, %; in the data active = max response mostly above about 13%, no sharp cut-off; inactive = mostly below about 14%; also: read at 38.3 µM for the half of the compounds with a filed dose; 0% is about no effect
Sm TGR block: qHTS Assay for the Inhibitors of Schistosoma Mansoni Peroxiredoxins; purified TGR, DTNB reduction, TNB absorbance 405 nm; Potency, µM (titrated, usually from 114 µM), for inactives: top-dose activity change, negative = inhibition, hits mostly inhibitors; AID 485364, 2010; 360,000 tested, 3% active; Schistosoma mansoni thioredoxin glutathione reductase (TGR), Q962Y6; also: potency is read from the fitted curve at half-maximal effect; % is scaled to controls: 0 for no effect and ±100 for the full control effect; nearly all actives have a fitted effect of over 60% in size
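TGR 20 nM + NADPH 100 uM (dispensed conc.), cpd preinc 15 min RT; start with NADPH (500 uM addition) then DTNB (15 mM addition). Kinetic TNB absorbance, 405 nm filter. Four-parameter Hill fit across titration.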
FBPA Giardia inh: qHTS Assay for Inhibitors of Fructose-1,6-bisphosphate Aldolase from Giardia Lamblia | purified Giardia FBPA | Potency, µM (highest dose often 59.6 µM), inactives show top-dose activity, negative = inhibition, hits mostly inhibitors | 290,000 tested, 0.71% active; also: potency is read from the fitted curve at half-maximal effect; % is scaled to controls: 0 for no effect and ±100 for the full control effect; nearly all actives have a fitted effect of over 55% in size
Target sequence (A8B2U2 whole entry, looked up): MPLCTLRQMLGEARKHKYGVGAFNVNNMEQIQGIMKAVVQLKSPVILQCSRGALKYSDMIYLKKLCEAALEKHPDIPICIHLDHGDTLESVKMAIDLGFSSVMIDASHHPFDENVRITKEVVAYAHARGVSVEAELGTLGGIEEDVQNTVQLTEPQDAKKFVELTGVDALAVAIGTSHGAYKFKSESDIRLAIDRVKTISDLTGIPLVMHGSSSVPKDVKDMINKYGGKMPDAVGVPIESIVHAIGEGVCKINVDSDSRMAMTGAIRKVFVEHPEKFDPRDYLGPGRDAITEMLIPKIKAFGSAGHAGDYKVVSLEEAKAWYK
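40 nM FBPA preincubated 10 min at RT with compound (up to 57.5 uM final), then substrate plus GAPDH/TPI/NAD/arsenate coupling and diaphorase/resazurin added. Fluorescence read after 20 min at RT, 525/598 nm.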
Shiga toxin inh: A qHTS for Small Molecule Inhibitors of Shiga Toxin. AID 2315, 2010. inhibition, % at 38.7 µM. Vero cells, Shiga toxin protein synthesis inhibition reporter. 290,000 tested, 9.2% active; in the data active = inhibition mostly above about 28%, no sharp cut-off; inactive = mostly below about 43%; also: 0% is about no effect
Tb PYK inh: qHTS of Trypanosoma Brucei Inhibitors; Potency, µM (series often up to 76.8 µM), for the others: at the highest dose activity, negative = inhibition, actives largely listed as inhibitors; pyruvate kinase (Trypanosoma brucei), Q57TT1; TbPYK enzyme, Kinase-Glo Plus ATP luminescence, 45 min; 410,000 tested, 0.12% active; AID 624173, 2012; also: potency is read from the fitted curve at half-maximal effect; % is scaled to controls: 0 for no effect and ±100 for the full control effect; nearly all actives have a fitted effect of over 50% in size
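Glycolytic pyruvate kinase of T. brucei was incubated with substrate, test compound and 130 uM ADP for 45 minutes at room temperature. Luminescent Kinase-Glo Plus signal was measured after 10 minutes.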
LmPK inhibitor: qHTS Assay for Inhibitors of Leishmania Mexicana Pyruvate Kinase (LmPK); purified LmPK, Kinase-Glo ATP luminescence, 1 h; 290,000 tested, 0.37% active; Q27686; Potency, µM (titrated, usually from 57.5 µM), inactives show at the top dose activity change, negative = inhibition, actives largely listed as inhibitors; also: potency is read from the fitted curve at half-maximal effect; % is scaled to controls: 0 for no effect and ±100 for the full control effect
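qHTS format; LmPK 0.1 nM; substrates PEP 0.5 mM and ADP 0.1 mM. One-hour room-temperature incubation, then coupled luciferase luminescence; 0.5 nM enzyme wells mark activation.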
An asterisk follows results filed as active; ? = inconclusive; · = not tested or not shown; + = active, no number; ! = not active in a repeat; [ ] = dose if it differs, or a comment. Unless noted, calls follow the shape of the dose curve; as a rule, active = well fitted curve in the direction sought with a large enough effect; inconclusive = small, poorly fitted or top-dose-only effect, or another doubt; inactive = no such curve, though single readings can be large; an effect the other way counts as inactive or inconclusive.

SMILES	CHX counter	Sm TGR block	FBPA Giardia inh	Shiga toxin inh	Tb PYK inh	LmPK inhibitor
CCN(CC)c1ncnc2c1ncn2[C@H]1CN(Cc2ccc(-c3ccccc3)cc2)C[C@@H](CO)O1	·	·	·	·	0.3%	·
CCOC(=O)C1CCCN(c2ncnc3c2oc2ccccc23)C1 (stereo not drawn)	17.5*	-29.4%	-5.6%	47.2	1.5%	-0.2%
O=C(CSc1nc2c(sc3ccccc32)c(=O)n1CCCC(=O)NC1CCCC1)Nc1ccc(F)cc1	·	-2.2%	·	·	0.1%	·
O=C(N/N=C/c1ccc(F)cc1)c1ccc(Br)cc1	15.4	1.6%	0.4%	62.4	-6.0%	-0.9%
CCC(=O)Nc1ccccc1-c1nc2ccccc2n(CC(=O)c2ccc(C)cc2)c1=O	·	-1.5%	·	·	-5.7%	·
COCCCNC(=O)c1ccc(C2SCC(=O)N2Cc2ccco2)cc1 (stereo not drawn)	-1.0	?	5.7%	-17.9	-3.4%	1.9%
Clc1ccc(-c2nnc(-c3ccco3)o2)cc1	42.2*	0.7%	1.1%	91.2*	1.0%	-13.0%
Cn1ccsc1=NC(=O)c1cccc(C#N)c1	14.8*	-1.2%	13.6%	60.8	-8.5%	-0.1%
O=C(CSc1ncccn1)N1CCc2ccccc2C1	13.6*	12.1%	-3.8%	27.5	-11.5%	-3.9%
Cc1ccc(C)c(S(=O)(=O)N2CCN(C(=O)c3cccnc3)CC2)c1	-3.6	-17.3%	-13.7%	-9.4	0.6%	-10.7%
CCCCN(C(=O)CC1CCCC1)c1c(N)n(CCC)c(=O)[nH]c1=O	·	0.562µM*	·	·	-10.1%	·
CC(=O)Nc1ccc(-c2ccc3nnc(C)n3n2)cc1	-0.3	-0.4%	-2.9%	29.9	-6.4%	7.7%
O=C(CCl)NCc1cc(-c2ccc(Cl)cc2)no1	16.1*	31.6µM*	4.0%	28.8	4.2%	0.8%
CC(C)CCCC(C)C1CCC2C3CC=C4CC(=O)CC[C@@]4(C)C3CC[C@@]12C (stereo partly drawn)	·	·	0.2%	·	·	·
O=C(c1ccccc1)c1cccs1	6.1	0.6%	-0.8%	33.3	1.0%	-1.5%
CCOc1ccc(CCNC(=O)CS(=O)Cc2nc(-c3ccc(OC)c(OC)c3)oc2C)cc1OCC (stereo not drawn)	2.5	50.1µM*	·	-0.8	-8.7%	1.2%
O=C(Cn1c(=O)oc2cc(S(=O)(=O)N3CCCCCC3)ccc21)Nc1cccc(C(F)(F)F)c1	·	6.4%	·	·	4.9%[15.4 µM]	·
COc1ccc(NC(=O)/C=C/c2ccc(F)cc2)cn1	51.1*	-9.2%	-24.1%	107.7*	1.7%	1.3%
COc1ccccc1C(=O)NNC(=O)c1ccc(Br)cc1	10.3*	-19.7%	-13.6%	15.5	-1.1%	7.3%
COc1ccc(-c2cnc(N)n2CC2CCCO2)cc1 (stereo not drawn)	21.7*	-4.3%	?	64.7	-5.4%	-9.8%
O=C(NCCc1cccc(Cl)c1)c1cccc([N+](=O)[O-])c1	21.5*	-7.7%	-1.2%	16.4	5.2%	3.4%
C/C(=N\Nc1nc2ccccc2[nH]1)c1ccc2c(c1)OCCO2	35.7*	-0.8%	-6.7%	52.7*	1.2%	3.8%
O=c1c(O)c(-c2cc(O)c(O)c(O)c2)oc2cc(O)cc(O)c12	·	3.55µM*	?	·	?	·
O=C(CSC1=NCCS1)N1CCc2ccccc21	41.1*	-1.3%	1.0%	178.3*	-5.5%	-12.5%
CCOC(=O)N1N=C(c2ccccc2)CC1(O)C(F)(F)F (stereo not drawn)	49.3*	4.7%	0.5%	101.1*	0.2%	-16.6%
SMILES	CHX counter	Sm TGR block	FBPA Giardia inh	Shiga toxin inh	Tb PYK inh	LmPK inhibitor
Cc1nn(C)c(C(=O)Sc2ccccc2)c1[N+](=O)[O-]	-1.0	2.51µM*	-2.3%	20.4	-3.3%	-3.6%
COc1ccc(C2=NOC(Cn3nc(C(=O)NCc4cccc(Br)c4)cc3-c3ccccc3)C2)cc1 (stereo not drawn)	·	·	·	·	-7.0%	·
COc1ccccc1Nc1nn2c(=O)c3ccc(C(=O)NC4CCCCC4)cc3nc2s1	·	1.2%	·	·	3.7%	·
O=C(Nc1ccccc1C(F)(F)F)c1cc(-c2ccccc2O)on1	37.0*	0.4%	1.0%	82.6*	-7.2%	0.5%
Fc1ccc2nc(Nc3nc4c(F)cc(F)cc4s3)sc2c1	4.5	-8.5%	8.2%	38.8	-7.9%	5.0%
COC(=O)c1sc(NC(=S)NC(=O)c2cccc(C)c2)nc1C	6.5	-16.1%	-17.8%	21.4	-0.8%	1.7%
CC1CCCC(C)N1C(=O)COc1ccc(F)cc1 (stereo not drawn)	25.7*	-0.8%[57.1 µM]	8.2%	11.8	0.9%	-4.5%
O=C(Nc1ccc(N2CCN(Cc3ccccc3)CC2)cc1)c1ccccc1[N+](=O)[O-]	-2.6	·	-0.4%	-3.9	8.7%	-0.9%
COc1ccc(-c2cc(C(F)(F)F)nc(SCC(=O)NCc3ccco3)n2)cc1OC	14.0	44.7µM*	2.0%	-38.2	-10.6%	3.1%
Cc1ccc(C(=O)Nc2cccnc2Cl)cc1Cl	34.8*	6.9%	12.7%	·	-0.5%	-1.6%
COc1ccccc1NC(=O)NC(=O)c1ccccc1	22.9*	0.1%	1.0%	58.9*	-4.7%	-5.0%
O=C(c1cccnc1)n1nc(-c2ccco2)nc1NCc1cccs1	36.9*	?	-8.2%	123.6*	0.4%	-0.3%
COc1ccc(OC)c(-c2csc(-c3c(N)c(C(=O)c4ccc(Cl)cc4)n4ccccc34)n2)c1	·	2.6%	·	·	-3.9%	·
Cc1ccc2c(=O)cc(C(=O)N(Cc3ccc(C(C)(C)C)cc3)C3CCS(=O)(=O)C3)oc2c1 (stereo not drawn)	·	5.2%	·	·	1.7%	·
c1cn(-c2cc(-c3ccc4c(c3)OCO4)ncn2)cn1	·	·	-12.7%	·	·	·
COc1ccccc1N1CCN(c2ncnc3c2cnn3-c2ccc(C)cc2)CC1	·	5.0%	·	·	-1.0%	·
CCC(C(=O)NC1CCCCC1)n1c(SCc2ccccc2F)nc2ccncc21 (stereo not drawn)	16.7*!	3.3%	0.2%	44.2	8.7%	-0.1%
S=C(NCCSCc1c(Cl)cccc1Cl)Nc1ccccc1	4.3	-24.3%	-1.6%	11.7	5.9%	7.7%
N#CC1=C2C=Cc3ccccc3N2CCCC1=O	33.0*	2.6%	-11.7%	45.1*	-3.3%	-27.5%
CCOC(=O)c1cnn(-c2ccccn2)c1N	63.4*	1.6%	-5.4%	99.2*	-6.9%	-18.8%
O=C(C1CCN(Cc2nc(-c3ccc(Cl)cc3)no2)CC1)N1CCOCC1	-0.4	-7.1%	4.0%	93.3	-14.9%	-1.4%
O=C(COc1ccccc1Br)NCc1ccco1	19.5*	-23.4%	0.0%	45.5	-2.6%	-0.7%
CCC(C)NC(=O)Cn1c(=O)n(-c2ccc(OC)c(OC)c2)c(=O)c2ccccc21 (stereo not drawn)	·	-4.8%	·	·	0.3%	·
CN1C(=O)Cc2cc(S(=O)(=O)CCC(=O)Nc3ccc(Cl)cc3)ccc21	·	2.5%	·	·	3.4%	·
